Screening results as filed in PubChem BioAssay.
ERG Ets-DNA blk: ERG Ets/DNA interaction inhibition; fluorescence polarization, His-ERG Ets domain / labelled DNA; Potency, µM (highest dose often 76.9 µM), inactives show at the highest dose FP activity, negative = inhibition, hits mostly inhibitors; 370,000 tested, 0.028% active; P11308; active = well fitted inhibition curve with a large enough effect in the polarisation, with a control signal flat; inconclusive = small, poorly fitted or top-dose-only effect, or effect the other way, or a change in a side signal; inactive = no such curve, though single readings can be large or run the other way; the % refers to the polarisation;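 also: polarization taken with two DNA probes labelled with fluorescein and Texas red; % of control where 0% means no effect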
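His-tagged ERG Ets domain (1 uM in the protein solution; 300mM KCl, 50mM Tris-HCl, 1mM EDTA, 1mM DTT, pH 7.5) received compound, then a probe mix of 5 nM fluorescein-DNA and 100nM Texas-615-DNA. Fluorescence polarization was read for both dyes.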
BRCA1 expr up: BRCA1 expression activation | MCF7-BRCA1-FFLuc reporter, luminescence, 48 h; response scale: scaled: vehicle 0%, 10 µM genistein 100% | Potency, µM (doses to about 46.1 µM), without a hit: top-dose activation, hits mostly activators | 380,000 tested, 1.1% active; also: nearly all actives have a fitted effect of over 80% in size
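48 h compound treatment of MCF7-BRCA1-FFLuc cells (phenol-red free MEM, 37 °C), then 15 min with luciferase substrate and luminescence imaging.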
Mito fusion act: mitochondrial division inhibition or fusion activation; Potency, µM (titrated, usually from 46.1 µM), inactives show at the highest dose growth rescue (activation), most hits filed as activators; S. cerevisiae fusion-defective mutant growth rescue, CellTiterGlo 48 h; 320,000 tested, 0.23% active; AID 485298; also: % of control where 0% means no effect; nearly all actives have a fitted effect of over 45% in size
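Compounds are tested for their ability to restore growth of mitochondrial fusion-defective yeast strains at non-permissive 37C in YPEG medium over 48 hours. Viability is quantified by luciferase luminescence.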
B2AR arrestin: agonists driving beta-arrestin recruitment to human beta2-adrenergic receptor. 330,000 tested, 0.02% active. AID 492947. P07550. beta-arrestin recruitment to beta2AR, cell-based reporter. Potency, µM (highest dose often 46.1 µM), without a hit: at the top dose activation, actives largely listed as activators;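 also: 0% = DMSO controls and full agonism = EC100 isoproterenol or metaproterenol; nearly all actives have a fitted effect of over 65% in size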
Target sequence (P07550 whole entry, looked up): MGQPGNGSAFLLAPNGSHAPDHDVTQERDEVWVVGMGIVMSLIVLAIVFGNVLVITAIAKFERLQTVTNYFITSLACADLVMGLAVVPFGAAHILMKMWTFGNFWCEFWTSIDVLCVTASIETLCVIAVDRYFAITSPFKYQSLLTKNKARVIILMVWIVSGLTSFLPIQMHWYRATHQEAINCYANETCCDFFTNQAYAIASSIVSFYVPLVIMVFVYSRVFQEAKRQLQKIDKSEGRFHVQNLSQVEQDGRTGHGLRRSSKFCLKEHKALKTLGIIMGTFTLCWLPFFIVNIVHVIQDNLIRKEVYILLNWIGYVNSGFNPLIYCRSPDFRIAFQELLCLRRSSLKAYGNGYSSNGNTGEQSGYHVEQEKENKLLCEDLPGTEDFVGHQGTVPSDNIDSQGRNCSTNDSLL
Numbers without * were called inactive. An excerpt weighted towards active compounds, which were near 1.2% of everything screened. Unless noted, calls follow the shape of the dose curve; as a rule, active = well fitted curve in the direction sought with a large enough effect; inconclusive = small, poorly fitted or top-dose-only effect, or another doubt; inactive = no such curve, though single readings can be large; an effect the other way counts as inactive or inconclusive. Potency is read from the fitted curve at half-maximal effect.

For CN1CCN(c2ccc(NC(=S)NC(=O)/C=C/c3ccco3)cc2)CC1 the results were ERG Ets-DNA blk -0.9%, BRCA1 expr up 4.47µM*, Mito fusion act -35.9% and B2AR arrestin 0.0%.
For CCCCNC(=O)Cn1ncc2c(C)n(Cc3cccc(Cl)c3)c(C)c2c1=O the results were ERG Ets-DNA blk -1.8%.
Screening Cc1ccc(C)c(CNC(=O)c2sc3ncnc(N(C)C4CCCCC4)c3c2C)c1 returned ERG Ets-DNA blk -0.8%.
`C=C(C)CNC(=O)c1ccc2nc(Cc3ccc(OC)cc3)oc2c1` gave ERG Ets-DNA blk 4.3%, BRCA1 expr up 10µM*, Mito fusion act 0.5% and B2AR arrestin 0.0%.
`COc1ccc(C(=O)CC(=O)c2ccccc2)cc1` gave ERG Ets-DNA blk -9.5% and BRCA1 expr up 7.94µM*.
COc1ccccc1OCc1cc(C(=O)N2CCCC(OCc3cccnc3)C2)no1 (stereo not drawn) was read as ERG Ets-DNA blk 14.9%, BRCA1 expr up 7.08µM*, Mito fusion act 1.5% and B2AR arrestin 0.1%.
For COc1ccccc1-c1nnc2n(CCc3ccccc3)c(=O)c3ccccc3n12 the results were ERG Ets-DNA blk 10.3%.
`COc1ccccc1NNC(=O)c1cc(C(C)(C)C)nn1Cc1ccccc1` gave ERG Ets-DNA blk -5.4%, BRCA1 expr up 10µM*, Mito fusion act 9.4% and B2AR arrestin 0.2%.
For Cc1cc(C)n(-c2nc(Nc3ccccc3C)nc(-n3nc(C)cc3C)n2)n1 the results were Mito fusion act 10.6% and B2AR arrestin -1.1%.
CCOc1ccc(CCNC(=O)CSc2nnnn2-c2ccccc2)cc1OCC was read as ERG Ets-DNA blk -1.7% and BRCA1 expr up 3.6%.
CC1(C)C2CCC1(C)C(NC(=O)COC(=O)c1ccc(S(C)(=O)=O)c([N+](=O)[O-])c1)C2 (stereo not drawn) was read as BRCA1 expr up -68.8%.
`COc1ccccc1N1CCN(C(=O)c2sc3nc(C)nc(N4CCN(c5ccccn5)CC4)c3c2C)CC1` gave ERG Ets-DNA blk -10.8%, BRCA1 expr up -77.8%, Mito fusion act 28.2µM* and B2AR arrestin -0.1%.
For O=C(NCC1CCCO1)c1sc2cc(Cl)ccc2c1Cl (stereo not drawn) the results were ERG Ets-DNA blk -0.8%, BRCA1 expr up 10µM*, Mito fusion act 11.8% and B2AR arrestin -0.8%.
`CCOC(=O)NN1C(=O)c2ccccc2NC1c1cccs1` (stereo not drawn) gave ERG Ets-DNA blk 35.5µM*, BRCA1 expr up 7.6%, Mito fusion act -0.5% and B2AR arrestin -0.4%.
Screening Cc1ccc(C23CC4CC(CC(CC(=O)NC(C)(C)CO)(C4)C2)C3)cc1 returned ERG Ets-DNA blk -4.4%, BRCA1 expr up -26.6%, Mito fusion act 17.8µM* and B2AR arrestin -0.7%.
`Nc1nc(CSc2n[nH]c(-c3ccccc3)n2)nc(Nc2ccccc2)n1` gave ERG Ets-DNA blk -8.0%, BRCA1 expr up -33.2%, Mito fusion act -0.7% and B2AR arrestin -0.1%.
CC(/C=N/NC(=O)Cc1cccs1)=C\c1ccccc1 was read as ERG Ets-DNA blk 8.5%, BRCA1 expr up inconclusive, Mito fusion act -2.2% and B2AR arrestin inconclusive.
`Cc1ccc2c(CC(=O)Nc3sccc3C(N)=O)coc2c1` gave ERG Ets-DNA blk -2.5%, BRCA1 expr up 1.26µM*, Mito fusion act 11.3% and B2AR arrestin -0.1%.
`O=C(Cn1c(=O)n(-c2ccc(F)c(Cl)c2)c(=O)c2sc3ccccc3c21)NC1CCCCC1` gave ERG Ets-DNA blk 9.2% and BRCA1 expr up -9.4%.
Screening O=C(NCCSc1ccccc1)c1cccnc1 returned ERG Ets-DNA blk -5.1%, BRCA1 expr up 14.1µM*, Mito fusion act -0.8% and B2AR arrestin -0.9%.
Screening Cc1ccc(CC(=O)O/N=C(\N)c2ccccn2)cc1 returned ERG Ets-DNA blk 2.3%, BRCA1 expr up inconclusive, Mito fusion act 1.3% and B2AR arrestin 0.2%.
For COC(=O)c1c(-c2ccc(S(C)(=O)=O)cc2)sc2ccc(OC)cc12 the results were ERG Ets-DNA blk 15.8%, BRCA1 expr up 4.47µM* and B2AR arrestin 0.4%.
For Clc1ccc(-c2nnc(C3CC3)o2)cc1 the results were ERG Ets-DNA blk 1.4%, BRCA1 expr up 62.8%, Mito fusion act 4.0% and B2AR arrestin -0.7%.
Cc1ccc(NC(=O)CCC(=O)N2Cc3ccccc3Oc3ncccc32)cc1Cl was read as ERG Ets-DNA blk -4.2%.
Screening O=C1c2ccccc2C(=O)C1c1ccncc1 returned ERG Ets-DNA blk -3.7%, BRCA1 expr up 24.1%, Mito fusion act -7.7% and B2AR arrestin 0.1%.
COC(=O)c1c(-c2ccc(Cl)cc2)noc1N1CCN(c2ccc(OC)cc2)CC1 was read as ERG Ets-DNA blk -0.5%.
Screening Cc1ccc(OCc2cc(C(=O)N(C)CCc3ccccn3)no2)cc1C returned ERG Ets-DNA blk -29.1%, BRCA1 expr up 8.91µM*, Mito fusion act inconclusive and B2AR arrestin -1.1%.
`O=C(Nc1cccnc1Cl)c1cc2c(s1)-c1ccccc1OC2` gave ERG Ets-DNA blk -10.8%, BRCA1 expr up 27.7%, Mito fusion act -5.4% and B2AR arrestin 0.0%.
`COC(=O)c1ccc(OCC(=O)c2ccccc2)cc1` gave ERG Ets-DNA blk 2.5%, BRCA1 expr up 11.2µM*, Mito fusion act -2.7% and B2AR arrestin 0.1%.
O=C(NC1CCCCCCC1)c1c(O)c2ccccc2[nH]c1=O was read as BRCA1 expr up 10µM*, Mito fusion act 9.9% and B2AR arrestin 0.0%.
Screening Cc1nn(C)c2c1c(-c1ccccc1)cc(=O)n2CC(=O)NC(C)C returned ERG Ets-DNA blk 0.4%.
`CCCC(=O)Nc1ccc2oc(-c3cncc(Br)c3)nc2c1` gave ERG Ets-DNA blk 5.3%, BRCA1 expr up 3.16µM*, Mito fusion act 9.3% and B2AR arrestin -0.1%.
Screening Cc1nc(NCCc2ccccc2)sc1C(=O)N(C)C returned ERG Ets-DNA blk 7.7%, BRCA1 expr up inconclusive, Mito fusion act -10.2% and B2AR arrestin 0.0%.
For Cc1ccc(C)c(CSc2nnc(-c3cccnc3)o2)c1 the results were ERG Ets-DNA blk 1.6%, BRCA1 expr up -47.6%, Mito fusion act inconclusive and B2AR arrestin 0.0%.
`COc1ccc(NC(=O)Nc2ncccc2C)cc1` gave BRCA1 expr up inconclusive, Mito fusion act -2.9% and B2AR arrestin -0.4%.
Screening Cc1ccc(C)c(OCc2nc(-c3cccnc3)no2)c1 returned ERG Ets-DNA blk -6.7%, BRCA1 expr up 65.0%, Mito fusion act 1.0% and B2AR arrestin 0.6%.
For CCCOc1ccc(-c2nc(=S)[nH][nH]2)cc1 the results were ERG Ets-DNA blk 1.2%, BRCA1 expr up 3.55µM*, Mito fusion act 21.6% and B2AR arrestin -0.3%.
Screening C=CCOc1ccc(/C=N/Nc2ccccn2)cc1OC returned ERG Ets-DNA blk 15.6%, BRCA1 expr up 5.01µM*, Mito fusion act -1.3% and B2AR arrestin -0.3%.
Screening COc1cc(OC)c(-c2nn3c(-c4cc(C)[nH]n4)nnc3s2)cc1OC returned BRCA1 expr up 0.0%.
COc1ccc(OCCn2c(=O)sc3ccccc32)cc1 was read as ERG Ets-DNA blk inconclusive, BRCA1 expr up 10µM*, Mito fusion act 27.2% and B2AR arrestin -0.2%.
